# An excerpt weighted towards active compounds, which were near 5.4% of everything screened.
# Six1-Eya2 blk = inhibitors of human Six1/Eya2 interaction | Q15475+O00167 | AlphaScreen GST-Six1/His-Eya2 binding, biochemical; stronger effect = lower value | activity change, % (no concentration beside the values) | 360,000 tested, 0.56% active | AID 651725; in the data active = activity change below about -65%; inconclusive = mostly about -30% to -63%
#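 AlphaScreen with GST-Six1 and His-Eya2 (5X mix: 250 nM and 500 nM), glutathione donor and nickel acceptor beads; buffer 50 mM Tris pH 8.0, 300 mM NaCl, 1 mM TCEP; 1 h at 37 C in the dark.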
# p53 reactivation = re-activators of mutant p53 | H1299 p53-A138V BP100-luciferase reporter, luminescence, 24 h | Potency, µM (series often up to 92.2 µM), usual class: activators | 320,000 tested, 0.063% active | AID 504706; note: nearly all actives have a fitted effect of over 45% in size
#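 p53-null H1299 cells stably carrying temperature-sensitive p53-A138V and a BP100-luciferase reporter were pinned with compounds (4-point, 1:5 series) and held 24 hrs at 37 deg C. Luminescence was read 10 min after detection reagent.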
# RORg inh = inhibitors of mouse ROR gamma transcriptional activity | P51450 | Drosophila S2 Gal4-RORgamma UAS-luciferase reporter, 20 h | Potency, µM (highest dose often 53.6 µM), most hits filed as inhibitors | 310,000 tested, 5.4% active; note: nearly all actives have a fitted effect of over 60% in size
# Target sequence (P51450 whole entry, looked up, the tested form may be a part): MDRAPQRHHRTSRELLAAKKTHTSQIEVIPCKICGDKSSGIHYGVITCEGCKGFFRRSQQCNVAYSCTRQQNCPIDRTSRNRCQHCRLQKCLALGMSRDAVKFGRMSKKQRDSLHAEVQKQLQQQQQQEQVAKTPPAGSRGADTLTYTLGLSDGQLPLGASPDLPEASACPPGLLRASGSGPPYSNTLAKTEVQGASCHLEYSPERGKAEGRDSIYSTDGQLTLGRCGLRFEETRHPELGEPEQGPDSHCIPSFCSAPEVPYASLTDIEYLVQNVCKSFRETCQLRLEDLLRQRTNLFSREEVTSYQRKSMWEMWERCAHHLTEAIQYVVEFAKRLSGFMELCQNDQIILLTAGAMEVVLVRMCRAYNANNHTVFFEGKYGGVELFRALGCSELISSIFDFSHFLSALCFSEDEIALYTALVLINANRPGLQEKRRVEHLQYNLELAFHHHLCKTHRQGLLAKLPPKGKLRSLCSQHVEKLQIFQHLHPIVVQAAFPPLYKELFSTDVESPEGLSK
#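 Stable Schneider cell line, Gal4 DNA-binding domain fused to ROR gamma, UAS-luciferase. Cmpd 1 hr RT → CuSO4 700 uM final → 20 hr RT → luciferase reagent 10 min → luminescence.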
# CtBP-E1A blk = inhibitors of CtBP/E1A interaction; AlphaScreen GST-E1A/His-CtBP binding, 1536-well; stronger effect = lower value; activity change, % (test concentration not listed); 340,000 tested, 0.49% active; AID 651724; in the data active = activity change below about -65%; inconclusive = mostly about -30% to -63%
#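 Homogeneous bead-based format: GST-tagged E1A captured on glutathione donor beads, His-tagged CtBP on nickel acceptor beads; compounds precede bead addition by 2 h at 37 °C.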
# Gal4-VP16 FLuc = inhibits Gal4-VP16 luciferase reporter, ROR gamma counter-screen; Potency, µM (highest dose often 53.6 µM), actives largely listed as inhibitors; 310,000 tested, 3.5% active; Drosophila S2 Gal4-VP16 UAS-luciferase, luminescence, 20 h;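 note: Gal4-VP16 expression switched on by copper sulfate through the metallothionein promoter; nearly all actives have a fitted effect of over 50% in size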
# Hits are given with their value; – = inactive; ? = inconclusive; · = no result given; [ ] = remark or other dose. Unless noted, calls come from the whole dose curve; as a rule, active = well fitted curve in the direction sought with a large enough effect; inconclusive = small, poorly fitted or top-dose-only effect, or another doubt; inactive = no such curve, though single readings can be large; an effect the other way counts as inactive or inconclusive.
SMILES,Six1-Eya2 blk,p53 reactivation,RORg inh,CtBP-E1A blk,Gal4-VP16 FLuc
CCCCc1ccccc1NC(=S)NC1CCCC1,–,–,3.2µM,–,4.5µM
COc1cccc(N(C(=O)CCl)C(C(=O)NCCc2ccccc2)c2cccs2)c1 (stereo not drawn),–,–,12.6µM,–,–
CC[C@@H](c1ccccc1)n1c(=O)n2n(c1=O)[C@H]1[C@H](O)[C@H]3O[C@@H]3/C(=N/OCc3ccccc3)[C@@H]1CC2,·,·,–[10 µM],·,–[10 µM]
COc1ccccc1-c1cc2nc(C)c(CCC(=O)NCc3ccc(F)cc3)c(C)n2n1,–,–,–,–,–
CCc1ccc(-c2cn3nc(C)c(C)nc3n2)cc1,–,–,7.1µM,–,?
Cn1c(CN2CCN(c3ccc(Cl)cc3)CC2)nc2ccccc21,–,–,6.3µM,–,?
CCOc1ccc(C(=O)N/N=C/c2ccccc2[N+](=O)[O-])cc1,–,?,–,–,?
O=C(O)c1cccc(NC(=S)N/N=C/c2ccccc2OCc2cccc(Br)c2)c1,–,–,11µM,–,–
C/C(=N/Nc1cc(-c2ccccc2)nc(-c2ccccc2)n1)c1ccc(O)cc1,–,–,–[10 µM],–,–
O=C(Nc1nc(-c2ccccc2)cs1)c1ccccc1NS(=O)(=O)c1ccc(F)cc1,–,?,?,–,5.62µM
CCc1c(C)sc(NC(=S)Nc2nc(C)cc(C)n2)c1C(=O)OC,–,–,–,–,–
Brc1ccc2nc3c(n2c1)CCCC3,–,–,13µM,–,?
COC(=O)NNC(=O)COc1ccccc1C,–,–,–,–,–
O=C(Nc1ccc(Oc2c(F)c(F)c(F)c(F)c2F)cc1)OC1CCN2Cc3ccccc3N=C12 (stereo not drawn),–,–,0.71µM,–,?
CC(=O)c1c(C)[nH]c(-c2ccccc2)nc1=S,–,–,3.2µM,–,?
CNC(=O)c1nnsc1S(=O)(=O)c1ccc(Cl)cc1,–,–,0.56µM,–,0.4µM
CC(=O)C(=Cc1ccc(C(=O)O)cc1)C(C)=O,–,–,–,–,–
COc1cccc(-c2nc(NCCNC(C)=O)c3ccccc3n2)c1,·,·,–,·,–
O=C1c2ccccc2C(=O)C12OC2c1ccc(Cl)cc1Cl (stereo not drawn),–,–,10µM,–,?
C/C(=N\Nc1nc2ccccc2[nH]1)c1ccc2c(c1)OCCO2,–,–,7.1µM,–,?
COc1ccc(-c2cc(C(=O)Nc3nc4c(C)cccc4s3)c3ccccc3n2)cc1OC,–,–,–,–,–
O=C(NC1CCCCC1)C(c1cccnc1)N(C(=O)CCl)c1ccc(F)cc1 (stereo not drawn),–,–,11µM,–,?
O=C1C2CCCCC2C(=O)N1c1ccc(NC2CCCCC2)c([N+](=O)[O-])c1 (stereo not drawn),?,–,–,?,–
CCN1CCc2c(sc(NC(=O)c3ccc(S(=O)(=O)N4CCCC4)cc3)c2C(=O)NC)C1,–,35µM,?,–,?
Cc1ccc(NC(=S)/N=C(\N)Nc2nc(C)c3cc(C)ccc3n2)c(C)c1,–,–,7.94µM,–,7.08µM
SMILES,Six1-Eya2 blk,p53 reactivation,RORg inh,CtBP-E1A blk,Gal4-VP16 FLuc
CCCCn1c(N)c(N(CC(C)C)C(=O)c2cc3ccccc3cc2OC)c(=O)[nH]c1=O,–,·,·,–,·
Cc1cnc(CNc2ncncc2-c2ccccc2C)cn1,·,·,?,·,–
CCCCNC(=O)NC1(C(F)(F)F)Oc2ccccc2O1,–,–,–,–,–
CC(C)(C)C(=O)Nc1ccc(C(=O)NNC(=O)Cc2ccccc2)cc1,–,–,–,–,–[0.365 µM]
Cc1nn(-c2ccccc2)c(C)c1/C=N/n1c(-c2ccc(C(C)(C)C)cc2)n[nH]c1=S,–,–,2.2µM,–,–
O=C(c1ccc2c(=O)n(Cc3ccco3)c(=S)[nH]c2c1)N1CCN(c2ccccc2)CC1,–,–,?,–,–
N/C(=N\OC(=O)COc1ccc(Cl)cc1Cl)c1ccccn1,–,–,10µM,·,?
CCOC(=O)CSc1nnc(-c2ccccc2NC(=O)c2ccccc2)o1,–,–,–,–,–
O=C1NCCCC2c3c(cc(Br)c(O)c3Br)OC12N1CCOCC1 (stereo not drawn),–,–,–,–,–
COCCn1c(=S)[nH]c2sc3c(c2c1=O)CCC(C)C3 (stereo not drawn),–,?,1.1µM,–,1.3µM
N#C/C(=N/Nc1ccccc1[N+](=O)[O-])C(N)=S,–,–,–,–,–
Cc1scc(C(=O)NNC(=S)NCC2CCCO2)c1C (stereo not drawn),–,–,4.5µM,–,–
Cc1ccc(-c2ccc(C3C4C=CCCC4(C)C(=O)N3Cc3ccccc3)c(F)c2)cc1 (stereo not drawn),·,·,–,·,–
Cn1nnc(NC(=O)c2ccccc2)n1,–,–,?,–,–
CC(=O)Nc1ccc(NC(=O)CSc2nnc(-c3ccc4c(c3)OCO4)o2)cc1,–,–,·,–,·
Cc1ccc(S(=O)(=O)CCC(=O)c2cccc([N+](=O)[O-])c2)cc1,–,–,4µM,–,5µM
CCCCC/C=C\C/C=C\C/C=C\C/C=C\CCCC(=O)O[C@@H](CO)COCCCCCCCCCCCCCCCC,·,·,–,·,–
CN(CCC#N)S(=O)(=O)c1cc2c3c(c1)CCN3C(=O)CC2,–,–,–,·,–
CCc1ccc(C(=O)Nc2nc(C)cs2)s1,–,–,7.1µM,–,11µM
O=C(NN=C1CCCCCC1)c1cccs1,–,40µM,–,–,–
CCOc1cc(NC(=O)C2CC2)c(OCC)cc1NC(=O)c1cccnc1,·,–,–,·,–
Cc1ccc(CC(=O)Nc2ccncc2)cc1,–,–,–,·,–
CC(=S)/C=C1\Sc2ccccc2N1C,–,–,5µM,–,10µM
O=C(N/N=C/c1ccc(O)cc1)c1cccc(C(F)(F)F)c1,–,–,–[10 µM],–,–
CN(CC(=O)Nc1ccccc1Cl)C(=O)CN1C(=O)C2CC=CCC2C1=O (stereo not drawn),–,–,·,–,·
SMILES,Six1-Eya2 blk,p53 reactivation,RORg inh,CtBP-E1A blk,Gal4-VP16 FLuc
CCC(=O)NC(=S)Nc1ccc(NC(=O)c2ccco2)c(OC)c1,–,–,13µM,–,?
CCOC(=O)CNC(=O)C(CC(N)=O)NC(=O)OC(C)(C)C (stereo not drawn),–,–,–,·,–
COc1ccc(NC(=O)CN(c2ccc(C)cc2)S(=O)(=O)c2c(C)nn(C)c2C)cc1,–,–,–,–,–
CCOCCCNC(=O)c1ccc(Cn2c(=S)[nH]c3c([nH]c4ccc(OC)cc43)c2=O)cc1,–,–,–,·,–
COC(=O)N/N=C/c1ccccc1OCCOc1ccc(OC)cc1,–,–,–,–,–
CCc1ccc(OCc2ccc(C(=O)O)o2)cc1,–,–,7.1µM,–,?
O=C1NC(=S)S/C1=C/c1ccc(N2CCOCC2)o1,?,?,–,–,?
O=C(Nc1ccccc1OC(F)F)c1ccc(-n2cncn2)c([N+](=O)[O-])c1,–,–,·,–,·

# Assay outcomes from PubChem BioAssay.
